Assay [1] is described as follows: Nuclear factor erythroid 2-related factor 2/antioxidant responsive element (Nrf2/ARE) small molecule agonists: qHTS cell viability counter screen in human keratinocytes (AID 1919968; active = well fitted curve in the direction sought with a large enough effect in the repeat runs; an effect the other way counts as inactive or inconclusive; also: nearly all actives have a fitted effect of over 55% in size; also: potency is read from the fitted curve at half-maximal effect). The method in brief:
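KeratinoSens cells (HaCaT keratinocytes stably carrying an ARE-luciferase reporter) were seeded at 1,500 cells/well and rested 5 h at 37 C/5% CO2. They were then exposed to compounds in DMSO for 23 h. Viability was read by CellTiter-Fluor fluorescence after 1 h.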
Background: qHTS replaces the single test concentration by a dilution series.

Assay [2] can be described thus: Nuclear factor erythroid 2-related factor 2/antioxidant responsive element (Nrf2/ARE) small molecule agonists: luciferase reporter gene qHTS assay in human keratinocytes (AID 1919969). Also: nearly all actives have a fitted effect of over 35% in size. For orientation: In a reporter assay the amount or activity of a reporter protein is the signal.
For assay [3], the target named is Gonadotropin-releasing hormone receptor (Homo sapiens) (UniProt P30968). In words: Human gonadotropin-releasing hormone receptor (GnRHR) small molecule agonists, calcium flux assay in GnRHR-HEK293 cells (AID 1920063). Also: nearly all actives have a fitted effect of over 35% in size. The method in brief: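 HEK293 cells stably expressing human GnRHR were plated 18 h at 37 °C, loaded with calcium dye 1 h at 37 °C, then given compound in agonist mode; fluorescence (Ex/Em 480/540) read kinetically for 3 min at 1 s intervals.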
Gonadotropin-releasing hormone receptor (Homo sapiens), sequence (P30968 whole entry, looked up): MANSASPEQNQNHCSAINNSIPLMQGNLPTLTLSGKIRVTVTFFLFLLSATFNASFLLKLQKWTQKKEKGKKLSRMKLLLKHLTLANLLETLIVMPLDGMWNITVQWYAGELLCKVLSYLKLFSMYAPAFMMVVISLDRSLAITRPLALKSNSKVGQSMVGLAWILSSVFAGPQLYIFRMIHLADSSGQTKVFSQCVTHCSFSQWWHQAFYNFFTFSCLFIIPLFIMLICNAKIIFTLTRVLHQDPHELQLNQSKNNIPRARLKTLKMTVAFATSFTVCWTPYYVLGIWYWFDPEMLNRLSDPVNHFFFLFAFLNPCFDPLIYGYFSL
In general terms: Calcium flux is commonly read through the fluorescence of an indicator in the cells.

For assay [4], the target named is KiSS-1 receptor (Homo sapiens) (UniProt Q969F8). In words: Human kisspeptin (KISS1R) small molecule agonists, calcium flux assay in KISS1R-HEK293 cells (AID 1920064; active = well fitted curve in the direction sought with a large enough effect in the repeat runs; an effect the other way counts as inactive or inconclusive). The method in brief: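 HEK293 cells stably expressing human KISS1R were plated 18 h at 37 °C, loaded with calcium dye for 1 h at 37 °C, then given compound by pin tool. Fluorescence (Ex/Em 480/540) was read kinetically for 3 min.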
KiSS-1 receptor (Homo sapiens), sequence (Q969F8 whole entry, looked up): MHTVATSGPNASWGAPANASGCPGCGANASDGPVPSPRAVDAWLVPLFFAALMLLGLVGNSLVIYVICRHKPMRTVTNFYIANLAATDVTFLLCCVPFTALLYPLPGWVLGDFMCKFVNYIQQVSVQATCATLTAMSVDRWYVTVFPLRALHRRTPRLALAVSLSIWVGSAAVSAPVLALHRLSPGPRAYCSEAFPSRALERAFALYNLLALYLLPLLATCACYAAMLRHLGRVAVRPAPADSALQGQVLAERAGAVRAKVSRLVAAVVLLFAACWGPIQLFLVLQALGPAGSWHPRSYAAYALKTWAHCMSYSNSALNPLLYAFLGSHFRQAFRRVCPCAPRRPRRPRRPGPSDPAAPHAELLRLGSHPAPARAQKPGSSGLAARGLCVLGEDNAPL

Assay [5] can be described thus: G protein-coupled receptor (GPCR) small molecule agonists, calcium flux assay: HEK293 wild type cell line counter screen (AID 1920065). The method in brief: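 Cells were plated and cultured 18 h at 37 C/5% CO2, then loaded with calcium dye for 1 h at 37 C. Compounds in DMSO were pin-transferred in agonist mode, and fluorescence (Ex/Em 480/540) was read kinetically for 3 min at 1 s intervals.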

A short description of assay [6]: p53 small molecule agonists, cell-based qHTS assay with human liver microsomes (AID 1963577).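 Also: p53 response element beta-lactamase reporter cells with liver microsomes plus NADPH.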 The method in brief: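 Metabolically competent format: test substances, human liver microsomes and NADPH (both 0.5 mg/mL final) incubated with p53RE-bla cells 16 h at 37 C. Beta-lactamase reporter signal then quantified by fluorescence.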
The nature of assay [7]: p53 small molecule agonists, cell-based qHTS assay with rat liver microsomes (AID 1963578). A digest of the protocol: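 Each plate received p53RE-bla cells, then compound, then rat liver microsomes and NADPH (both 0.5 mg/mL final). Plates were held 16 h at 37 C, and beta-lactamase activity was detected with LiveBLAzer over 2 h.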
A short description of assay [8]: p53 small molecule agonists, cell-based qHTS assay with human liver microsomes: qHTS cell viability counter screen (AID 1963579). Also: nearly all actives have a fitted effect of over 45% in size. A digest of the protocol:
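Tox21 library compounds, delivered from DMSO stocks, were tested on p53RE-bla cells together with 0.5 mg/mL human liver microsomes and 0.5 mg/mL NADPH (final) over 16 h at 37 C; CellTiter-Glo luminescence served as the cytotoxicity measure.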

Assay [9] can be described thus: p53 small molecule agonists, cell-based qHTS assay with rat liver microsomes: qHTS cell viability counter screen (AID 1963580). Also: nearly all actives have a fitted effect of over 45% in size. A digest of the protocol:
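In HCT-116 cells carrying a p53 response element-bla reporter, compounds were metabolically activated in situ by rat liver microsomes with NADPH over 16 h. Cell ATP content then served as the cytotoxicity measure.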

The nature of assay [10]: p53 small molecule agonists, cell-based qHTS assay: qHTS cell viability counter screen (AID 1963581). Also: nearly all actives have a fitted effect of over 45% in size. A digest of the protocol:
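p53RE-bla HCT-116 cells were exposed to compounds for 16 h at 37 C; after the beta-lactamase FRET read in the same wells, CellTiter-Glo was added and luminescence (intracellular ATP) read after 30 min at room temperature.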

Assay [11] in a line: p53 small molecule agonists, cell-based qHTS assay (AID 1963582; active = well fitted activation curve with a large enough effect in the signal ratio in the repeat runs, not every such curve was filed as active; the % refers to the signal ratio). A digest of the protocol: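 p53RE-bla beta-lactamase reporter cells rested 5 h at 37 C/5% CO2, then received compounds in DMSO by pin transfer and were incubated 16 h at 37 C. LiveBLAzer B/G FRET substrate was loaded for 2 h at room temperature before fluorescence reading.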
In assay [12] the target is 5-hydroxytryptamine receptor 2A (Homo sapiens) (UniProt P28223). In words: 5-hydroxytryptamine receptor 2A (HTR2A) small molecule antagonists, cell-based qHTS assay (AID 1963586). Also: nearly all actives have a fitted effect of over 45% in size. A digest of the protocol:
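Antagonist-mode intracellular calcium assay: DOI (4 nM) added after 5 min compound pre-incubation at room temperature to dye-loaded HTR2A-CHO cells. Fluorescence followed for 3 min, sampled every second.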

The target in assay [13] is Muscarinic acetylcholine receptor M1 (Homo sapiens) (UniProt P11229). In words: Cholinergic receptor muscarinic 1 (CHRM1) small molecule antagonists, cell-based qHTS assay (AID 1963588). Also: nearly all actives have a fitted effect of over 40% in size. The method in brief:
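CHRM1-CHO calcium-flux assay, antagonist mode. Cells were seeded 18 h, dye-loaded 1 h at 37 C and given compound for 5 min at RT, then acetylcholine was added at 50nM. FDSS fluorescence was read 3 min; 15 concentrations, three runs.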

Assay [14] has the same target. In words: Cholinergic receptor muscarinic 1 (CHRM1) small molecule agonists, cell-based qHTS assay (AID 1963589). Also: nearly all actives have a fitted effect of over 35% in size. A digest of the protocol:
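CHO cells stably expressing human CHRM1, seeded 18 h at 37 C/5% CO2, dye-loaded 1 h at 37 C, then given compound in agonist mode; intracellular calcium fluorescence read kinetically at 1 s intervals. Fifteen concentrations, three independent runs.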

The nature of assay [15]: cAMP Responsive Elements (CRE) small molecule agonists, cell-based qHTS assay (AID 1963590). The method in brief:
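CRE-bla HEK 293T cells in DMEM with 10% dialyzed FBS, NEAA, pyruvate and 25 mM HEPES were plated 18 h at 37 C/5% CO2, then exposed to compounds in DMSO for 3 h before LiveBLAzer B/G FRET substrate addition.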

A short description of assay [16]: cAMP Responsive Elements (CRE) small molecule antagonists, cell-based qHTS assay (AID 1963591; active = well fitted inhibition curve with a large enough effect in the signal ratio in the repeat runs, not every such curve was filed as active; the % refers to the signal ratio). The method in brief:
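CRE-bla HEK293T cells were plated 18 h at 37 °C/5% CO2, pinned with compound in DMSO, then stimulated with NKH477 at 0.25 uM final for 3 h. LiveBLAzer B/G FRET substrate was added and plates incubated 2 h at room temperature.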

Assay [17] addresses Beta-2 adrenergic receptor (Homo sapiens) (UniProt P07550). In words: Adrenergic beta2 receptor (ADRB2) small molecule antagonists, cell-based qHTS assay (AID 1963592). Also: series mostly up to about 92 µM; nearly all actives have a fitted effect of over 50% in size. The method in brief:
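Cells (CHO, stable ADRB2 overexpression) incubated 18-20hr at 37C; compounds added from DMSO; agonist mix (1nM isoproterenol, 100uM IBMX, 25uM Ro-20-1724) added; 0.5hr RT; d2-cAMP and anti-cAMP-cryptate added; 1hr RT; 665/615 nm read.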

Assay [18] concerns the target D(2) dopamine receptor (Homo sapiens) (UniProt P14416). In words: Dopamine D2 receptor (DRD2) small molecule agonists, cell-based qHTS assay (AID 1963594). Also: nearly all actives have a fitted effect of over 35% in size. A digest of the protocol: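 HEK293 cells stably expressing DRD2 were cultured 24 h at 37 C, then given Ro20-1724 (0.1 mM final) and compounds for 10 min at room temperature. NKH477 (200nM) was then added for 30 min. cAMP was read by HTRF.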

Assay [19] shares this target. In words: Dopamine D2 receptor (DRD2) small molecule antagonists, cell-based qHTS assay (AID 1963595; active = well fitted inhibition curve with a large enough effect in the signal ratio in the repeat runs, with a control signal flat; the % refers to the signal ratio). A digest of the protocol:
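Cells were plated and grown for 24 h at 37 °C. Ro20-1724 (0.1 mM final) went in first, then compound for 10 min. NKH477 (200 nM) with quinpirole (12 nM) followed for 30 min at RT, then HTRF detection reagents for 1 h.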

Assay [20] deals with 5-hydroxytryptamine receptor 2A (Homo sapiens) (UniProt P28223). In words: 5-hydroxytryptamine receptor 2A (HTR2A) small molecule agonists, cell-based qHTS assay (AID 1963587). Also: nearly all actives have a fitted effect of over 30% in size. The method in brief:
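HTR2A-CHO cells, plated 18 h at 37 C/5% CO2, dye-loaded 1 h at 37 C; compounds in DMSO added by pin tool (agonist mode). Intracellular calcium flux read as kinetic fluorescence on FDSS over 2 min at 1 s intervals.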

Results filed as inconclusive are left out. Activity calls are given as the source filed them. Unless noted, calls follow the shape of the full dose curve.

From PubChem BioAssay (Tox21) come the findings set out here.

5-hydroxytryptamine receptor 2A (Homo sapiens), sequence (P28223 whole entry, looked up): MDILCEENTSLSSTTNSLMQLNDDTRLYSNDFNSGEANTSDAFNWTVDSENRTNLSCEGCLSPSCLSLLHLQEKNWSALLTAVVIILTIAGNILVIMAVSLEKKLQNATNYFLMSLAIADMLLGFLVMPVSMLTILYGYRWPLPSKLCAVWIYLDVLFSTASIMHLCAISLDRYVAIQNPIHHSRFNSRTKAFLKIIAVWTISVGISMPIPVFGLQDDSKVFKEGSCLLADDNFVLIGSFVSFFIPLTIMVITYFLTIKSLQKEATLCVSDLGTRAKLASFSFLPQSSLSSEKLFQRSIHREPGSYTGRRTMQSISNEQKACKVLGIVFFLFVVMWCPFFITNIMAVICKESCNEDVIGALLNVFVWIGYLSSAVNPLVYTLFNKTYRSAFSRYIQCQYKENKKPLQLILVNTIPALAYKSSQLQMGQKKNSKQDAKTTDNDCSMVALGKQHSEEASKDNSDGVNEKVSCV
Beta-2 adrenergic receptor (Homo sapiens), sequence (P07550 whole entry, looked up): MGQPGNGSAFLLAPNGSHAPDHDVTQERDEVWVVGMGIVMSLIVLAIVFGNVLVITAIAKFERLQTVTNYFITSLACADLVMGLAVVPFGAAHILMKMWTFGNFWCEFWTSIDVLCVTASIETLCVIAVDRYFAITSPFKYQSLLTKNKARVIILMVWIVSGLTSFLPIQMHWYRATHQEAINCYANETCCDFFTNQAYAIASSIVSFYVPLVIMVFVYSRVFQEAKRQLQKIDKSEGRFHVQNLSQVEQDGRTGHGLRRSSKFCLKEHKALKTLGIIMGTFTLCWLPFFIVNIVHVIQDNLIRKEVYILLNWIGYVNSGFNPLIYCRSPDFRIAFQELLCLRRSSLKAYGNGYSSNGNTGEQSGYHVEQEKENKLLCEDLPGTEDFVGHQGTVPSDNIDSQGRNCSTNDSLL
Muscarinic acetylcholine receptor M1 (Homo sapiens), sequence (P11229 whole entry, looked up): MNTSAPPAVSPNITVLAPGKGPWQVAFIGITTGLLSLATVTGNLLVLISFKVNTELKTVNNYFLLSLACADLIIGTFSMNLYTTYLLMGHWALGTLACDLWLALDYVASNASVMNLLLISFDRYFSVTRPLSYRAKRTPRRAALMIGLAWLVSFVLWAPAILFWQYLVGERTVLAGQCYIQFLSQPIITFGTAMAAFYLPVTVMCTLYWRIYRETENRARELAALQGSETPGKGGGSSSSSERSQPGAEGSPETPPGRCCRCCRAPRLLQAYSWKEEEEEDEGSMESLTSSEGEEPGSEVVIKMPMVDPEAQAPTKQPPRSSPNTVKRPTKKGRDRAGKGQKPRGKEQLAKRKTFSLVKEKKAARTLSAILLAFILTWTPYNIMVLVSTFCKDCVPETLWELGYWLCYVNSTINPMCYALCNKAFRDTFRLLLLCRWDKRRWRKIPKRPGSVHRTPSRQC
D(2) dopamine receptor (Homo sapiens), sequence (P14416 whole entry, looked up): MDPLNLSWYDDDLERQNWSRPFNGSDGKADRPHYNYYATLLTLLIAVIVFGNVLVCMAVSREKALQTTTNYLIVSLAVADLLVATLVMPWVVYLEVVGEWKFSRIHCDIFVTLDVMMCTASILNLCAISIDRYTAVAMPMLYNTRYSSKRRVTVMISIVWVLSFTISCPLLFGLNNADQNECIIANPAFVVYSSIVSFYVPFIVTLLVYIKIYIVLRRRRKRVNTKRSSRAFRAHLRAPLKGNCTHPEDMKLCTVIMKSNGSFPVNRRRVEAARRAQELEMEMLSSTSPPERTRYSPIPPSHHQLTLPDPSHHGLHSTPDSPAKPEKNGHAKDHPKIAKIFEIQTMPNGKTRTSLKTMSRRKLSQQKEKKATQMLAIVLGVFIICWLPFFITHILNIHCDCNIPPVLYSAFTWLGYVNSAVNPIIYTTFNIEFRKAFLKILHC

Turning to `CC(C)OC(=O)Cc1ccccc1`, the Potency entry in assay [1], in assay [2], in assay [3], in [4], in [5] and in assay [6] was “inactive” in each case. The Potency result in assay [7], in assay [8], in assay [9], in [10], in assay [11] and in [12] was “inactive” each time. Further, the Potency result in [13], in [14], in assay [15], in assay [16], in assay [17] and in assay [18] was “inactive” each time. In addition, the Potency result in assay [19] is “inactive”.
`CCCCCCOC(=O)c1ccccc1C(=O)OCCCCCC`: the Potency result in assay [1], in assay [2], in [3], in assay [4], in assay [5] and in assay [6] was “inactive” throughout. In addition, the Potency entry in assay [7], in assay [8], in assay [9], in assay [10], in assay [11] and in assay [12] was “inactive” each time. Also, the Potency result in assay [13], in assay [14], in [15], in [16], in [17] and in [19] was “inactive” throughout.
For `C#C[C@]1(O)CC[C@H]2[C@@H]3CCC4=CC(=O)CC[C@]4(C)[C@H]3CC[C@@]21C`, the Potency entry in assay [1], in assay [2], in [3], in assay [4], in assay [5] and in assay [6] was “inactive” in each case. Besides, the Potency entry in [7], in assay [8], in assay [9], in [10], in [11] and in assay [15] was “inactive” throughout. The Potency result in assay [16], in assay [17] and in [18] was “inactive” throughout.
As for `O=C(O)CCCc1ccc(N(CCCl)CCCl)cc1`, the Potency entry in [1], in [2], in [3], in [4], in assay [5] and in assay [6] was “inactive” in each case. The Potency result in assay [7], in assay [8], in assay [9], in [10], in [11] and in assay [15] was “inactive” in each case. Also, the Potency entry in [16], in assay [17], in assay [18] and in assay [19] was “inactive” in each case.
For `C[C@]12CCC(=O)C=C1CC[C@@H]1[C@@H]2CC[C@@]2(C)[C@H]1CC[C@]2(C)O`, the Potency entry in [1], in assay [2], in assay [3], in assay [4], in assay [5] and in assay [6] was “inactive” throughout. Further, the Potency entry in assay [7], in assay [8], in assay [9], in assay [10], in [11] and in assay [15] was “inactive” in each case. For the same compound, the Potency result in assay [17] and in assay [19] was “inactive” in each case.
In the case of `CCN(CC)c1ccccc1`, the Potency entry in assay [1], in assay [2], in [3], in [4], in assay [5] and in [6] was “inactive” each time. The Potency result in [7], in [8], in assay [9], in assay [10], in assay [12] and in assay [20] was “inactive” in each case. Besides, the Potency result in [13], in assay [14], in assay [15], in assay [16], in assay [17] and in assay [18] was “inactive” in each case. Moreover, the Potency entry in [19] is “inactive”.
For the compound `Cc1ccc2cc(C)ccc2c1`, the Potency result in [1], in assay [2], in assay [3], in assay [4], in assay [5] and in assay [6] was “inactive” throughout. In addition, the Potency entry in assay [7], in assay [8], in assay [9], in [10], in [11] and in assay [20] was “inactive” each time. Besides, the Potency entry in [13], in assay [14], in assay [15], in assay [16], in assay [17] and in [19] was “inactive” throughout.
`Oc1c(Cl)c(Cl)c(Cl)c(Cl)c1Cl`: in [1], the Potency was 30 µM (active). Besides, the Potency entry in assay [2], in [3], in [4], in [5], in assay [6] and in [7] was “inactive” in each case. Besides, the Potency entry in [8], in [9], in assay [10], in assay [20], in assay [14] and in assay [16] was “inactive” each time. For the same compound, the Potency result in assay [17] and in assay [18] was “inactive” in each case.
